# Several values for one entry are separate records, joined by “and”; a condition that tells them apart may be missing. Identical values can stand only once. Like-named read-outs stand apart in the source and are kept apart here.
# Legend:
# TRKA = system: T1, TRKA
# T1 construct: gene NTRK1
# TRKC = system: T2, TRKC
# T2 construct: gene NTRK3
# [1] = system: TYK2(JH1domain-catalytic)
# VPS34 = system: T3, VPS34
# T3 construct: gene PIK3C3
# YANK1 = system: T4, YANK1
# T4 construct: gene STK32A
# YSK4 = system: T5, YSK4
# T5 construct: gene MAP3K19
# ABL1-nonphosphorylated = conditions: concentration: 1 μM, replicates: in singlicate, n = 1
# ABL1-phosphorylated = conditions: concentration: 1 μM, replicates: in singlicate, n = 1
# p38-beta = system: T6, p38-beta
# T6 construct: gene MAPK11
# AAK1 = conditions: concentration: 1 μM, replicates: in singlicate; n = 1
# 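Wherever %Inh is given: KINOMEscan kinase panel screen.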
# 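Wherever Kd is given: kd values determined as follow-up on hits from a single-replicate KINOMEscan panel screen.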
structure (smiles),measurement,setting,value
O=C(Nc1ccccc1)Nc1ccc(Oc2ccc3nccn3n2)cc1,Kd,TNNI3K,> 10 µM
CC(=O)Nc1n[nH]c2ncc(-c3ccccc3)cc12 [SB-548492],Kd,TRKA,2.5 µM
Clc1ccc(-c2cc(-c3c[nH]nc3-c3ccccn3)ccn2)cc1 [GW681251],Kd,TRKC,> 10 µM
CC(C)(C)OC(=O)NC1CCCN(c2cc(-c3ccc4c(N)n[nH]c4c3)nc(N)n2)C1 (centres unmarked) [GSK2286096],Kd,TSSK3,> 10 µM
Nc1n[nH]c2nnc(-c3ccccc3)cc12 [SB-517389],Kd,TSSK3,> 10 µM
CS(=O)(=O)CCNCc1nc(-c2ccc3ncnc(Nc4ccc(OCc5cccc(F)c5)c(Cl)c4)c3c2)cs1.Cl [GW583340],Kd,TXK,> 10 µM
same,Kd,ZAK,> 10 µM
C[C@@H]1CCN(C(=O)CO)C[C@@H]1N(C)c1ncnc2[nH]ccc12,Kd,[1],0.11 µM
CCCc1ccc(S(=O)(=O)NC2CCN(c3ccnc(Nc4ccc(OC)cc4)n3)C2)cc1 (centres unmarked) [GSK1379737],Kd,ULK1,> 10 µM
Fc1ccc(Nc2nccc(-c3c(-c4ccc(Cl)cc4)nn4ncccc34)n2)cc1F [GW829058],Kd,ULK2,> 10 µM
CSc1nn2c(=O)cc(N3CCOCC3)nc2n1Cc1cccc(Cl)c1Cl [GSK2347225],Kd,VPS34,0.00072 µM
O=c1cc(N2CCOCC2)nc2n(Cc3cccc(Cl)c3)ccn12 [GSK2296823],Kd,VPS34,0.035 µM
COc1ccc(Nc2nccc(N3CCC(NC(=O)c4cccc(NC(C)=O)c4)C3)n2)cc1 (centres unmarked) [GSK1379732],Kd,WNK4,> 10 µM
Nc1nc(-c2ccccn2)c(-c2ccnc3ccccc23)s1 [GW548057],Kd,WNK4,> 10 µM
FC(F)(F)c1ccc(-c2cc(-c3c[nH]nc3-c3ccccn3)ccn2)cc1 [GW599550],Kd,YANK1,> 10 µM
COc1ccc(-c2nc3n(c2-c2ccncc2)CCC3)cc1 [SKF-104493],Kd,YSK4,> 10 µM
same,%Inh,ABL1-nonphosphorylated; 1 µM,51% and 2%
same,%Inh,ABL1-phosphorylated; 1 µM,20% and 0%
CCc1nc(-c2cccc(N(C)S(=O)(=O)c3ccccc3)c2)c(-c2ccnc(Nc3ccc(N4CCN(C(C)=O)CC4)nc3)n2)s1 [GSK1645895],Kd,ZAK,0.22 µM
COc1cc2c(Nc3cccc(NC(=O)c4ccccc4)c3)ncnc2cc1OCCCN1CCOCC1 [GSK223810],Kd,p38-beta,0.1 µM
CCc1nc(-c2cccc(C)c2)c(-c2ccnc(NC(=O)c3ccccc3)c2)s1,%Inh,AAK1,2%
same,%Inh,ABL1-nonphosphorylated,24%
same,%Inh,ABL1-phosphorylated,0%
Cl.c1ccc(Cn2ncc3cc(Nc4ncnc5ccccc45)ccc32)cc1 [GW273749],%Inh,AAK1,30%
same,%Inh,ABL1-nonphosphorylated,38%
same,%Inh,ABL1-phosphorylated,17%
Cc1ccc(C)c(NC(=O)NCCNc2ccnc(Nc3ccc(F)cc3)n2)c1 [GSK1379878],%Inh,AAK1,63%
same,%Inh,ABL1-nonphosphorylated,0%
same,%Inh,ABL1-phosphorylated,0%
FC(F)(F)c1ccc(-c2nn3ncccc3c2-c2ccnc(Nc3cccc(C(F)(F)F)c3)n2)cc1 [GW828205],%Inh,AAK1,1%
same,%Inh,ABL1-nonphosphorylated,47%
same,%Inh,ABL1-phosphorylated,30%
Cc1cccc(-c2nc(Nc3ccc4[nH]nnc4c3)c3ccccc3n2)n1 [GW867587],%Inh,AAK1,0%
same,%Inh,ABL1-nonphosphorylated,78%
same,%Inh,ABL1-phosphorylated,47%
Fc1cccc(COc2ccc(Nc3ncnc4nn5ccccc5c34)cc2Cl)c1 [GW689066],%Inh,AAK1,0%
same,%Inh,ABL1-nonphosphorylated,0%
same,%Inh,ABL1-phosphorylated,0%
Cl.O=S(=O)(c1cccc(F)c1)c1ccc(Nc2ncnc3cc(Br)sc23)cc1Cl [GSK306886],%Inh,AAK1,16%
same,%Inh,ABL1-nonphosphorylated,0%
same,%Inh,ABL1-phosphorylated,0%
CC(C)(C)c1ccc(-n2cnc3c(N)ncnc32)cc1 [SKF-97263],%Inh,AAK1,1%
same,%Inh,ABL1-nonphosphorylated,0%
same,%Inh,ABL1-phosphorylated,0%
COc1cc2ncnc(Nc3ccc(OCc4ccccc4Br)c(Cl)c3)c2cc1OC.Cl [GI261590],%Inh,AAK1,15%
same,%Inh,ABL1-nonphosphorylated,0%
same,%Inh,ABL1-phosphorylated,0%
Nc1nc(-c2ccc3c(N)n[nH]c3c2)cc(N2CCC[C@@H](C(=O)Nc3ccccc3)C2)n1.O=C(O)C(F)(F)F.O=C(O)C(F)(F)F [GSK2288359],%Inh,AAK1,38%
same,%Inh,ABL1-nonphosphorylated,0%
same,%Inh,ABL1-phosphorylated,0%
FC(F)(F)c1cc(Nc2nccc(-c3c(-c4ccc(Cl)cc4)nn4ncccc34)n2)ccc1Cl [GW829351],%Inh,AAK1,4%
same,%Inh,ABL1-nonphosphorylated,42%
same,%Inh,ABL1-phosphorylated,0%
COC(=O)c1c(-c2ccccc2)c2cc(Cl)ccc2c(=O)n1Cc1ccc(S(C)(=O)=O)cc1,%Inh,AAK1,18%
same,%Inh,ABL1-nonphosphorylated,40%
same,%Inh,ABL1-phosphorylated,0%
O=C(Nc1n[nH]c2nc(-c3ccco3)c(Br)cc12)c1ccc(CN2CCCC2)cc1.O=C(O)[C@H](O)[C@@H](O)C(=O)O [SB-742352],%Inh,AAK1,0%
same,%Inh,ABL1-nonphosphorylated,63%
same,%Inh,ABL1-phosphorylated,36%
Oc1ccc2ncnc(Nc3ccc(OCc4ccccc4)cc3)c2c1 [GI262866],%Inh,AAK1,0%
same,%Inh,ABL1-nonphosphorylated,0%
same,%Inh,ABL1-phosphorylated,0%

# Source: paper PMC5540273 (PLoS ONE, 2017)
